USP8 block – blocks human USP8 ubiquitin-rhodamine cleavage; 47,000 compounds, 4.2% hits; purified USP8, Ub-rhodamine cleavage fluorescence, 30 min; AID 1645853; inhibition, % at 20 µM; P40818
Target sequence (P40818 whole entry, looked up): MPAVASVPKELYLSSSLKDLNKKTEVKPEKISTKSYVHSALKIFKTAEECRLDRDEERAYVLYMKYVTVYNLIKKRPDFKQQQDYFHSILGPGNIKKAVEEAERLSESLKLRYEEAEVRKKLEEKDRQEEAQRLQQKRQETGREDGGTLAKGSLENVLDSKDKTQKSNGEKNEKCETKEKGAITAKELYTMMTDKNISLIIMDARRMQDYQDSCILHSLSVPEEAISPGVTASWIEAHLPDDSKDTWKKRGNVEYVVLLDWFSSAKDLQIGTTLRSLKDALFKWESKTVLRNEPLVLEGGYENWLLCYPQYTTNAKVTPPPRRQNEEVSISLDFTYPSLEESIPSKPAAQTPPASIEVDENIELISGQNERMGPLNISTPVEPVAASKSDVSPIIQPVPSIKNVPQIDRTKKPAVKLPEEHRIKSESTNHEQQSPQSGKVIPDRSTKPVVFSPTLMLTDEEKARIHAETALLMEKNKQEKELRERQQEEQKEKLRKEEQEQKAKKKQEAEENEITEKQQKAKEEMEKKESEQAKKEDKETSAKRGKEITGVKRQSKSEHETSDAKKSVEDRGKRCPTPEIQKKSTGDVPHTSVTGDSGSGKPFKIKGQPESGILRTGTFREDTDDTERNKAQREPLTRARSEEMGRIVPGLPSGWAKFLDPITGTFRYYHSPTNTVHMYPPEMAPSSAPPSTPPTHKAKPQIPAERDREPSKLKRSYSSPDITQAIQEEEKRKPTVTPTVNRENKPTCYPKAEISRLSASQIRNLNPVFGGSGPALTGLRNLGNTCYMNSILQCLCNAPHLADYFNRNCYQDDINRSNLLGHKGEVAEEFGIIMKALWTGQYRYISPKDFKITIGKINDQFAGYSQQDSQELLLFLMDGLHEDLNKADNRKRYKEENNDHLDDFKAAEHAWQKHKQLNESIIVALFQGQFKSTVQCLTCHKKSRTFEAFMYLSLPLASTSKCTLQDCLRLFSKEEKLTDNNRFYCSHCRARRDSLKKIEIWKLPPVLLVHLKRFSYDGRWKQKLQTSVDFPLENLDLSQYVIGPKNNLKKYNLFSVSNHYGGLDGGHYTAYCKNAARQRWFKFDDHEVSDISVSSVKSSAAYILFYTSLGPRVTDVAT
USP30 inh – blocks human USP30 ubiquitin-rhodamine cleavage; purified USP30, Ub-rhodamine cleavage fluorescence; Q70CQ3; 47,000 compounds, 5.3% hits; AID 1645860; inhibition, % at 25 µM
USP17 inh – human USP17-like deubiquitinase inhibition; A8MUK1; purified USP17, Ub-rhodamine cleavage fluorescence, 3 h; inhibition, % at 50 µM; 47,000 compounds, 6.5% hits; AID 1645855
USP10 inh – inhibitors of human USP10 deubiquitinase; Q14694; purified USP10, Ub-rhodamine fluorescence, 60 min; inhibition, % at 20 µM; 47,000 compounds, 1.1% hits
USP7 inh – human USP7 deubiquitinase inhibition | Q93009 | purified USP7, Ub-rhodamine cleavage fluorescence | inhibition, % at 20 µM | 47,000 compounds, 0.3% hits | AID 1645854
USP28 block – human USP28 deubiquitinase inhibition; Q96RU2; purified USP28, Ub-rhodamine cleavage fluorescence, 30 min; inhibition, % at 25 µM; 47,000 compounds, 3% hits; AID 1645857
Active calls of the source: *; i = inactive; . = no result shown. Most compounds without a hit are left out; they make up all but 13% or so of the library. Cut-off read from the data, not from the text of the source: active = inhibition above about 30%; inactive = the rest.

SMILES	USP8 block	USP30 inh	USP17 inh	USP10 inh	USP7 inh	USP28 block
COc1cccc(CNC(=O)c2nc3c(s2)CCN(C(=O)c2cc(C)on2)CC3)c1	11	16	5	0	0	8
CC(C)Oc1ccc(C(=O)Nc2cccc(S(=O)(=O)N3CCCC3)c2)cc1	11	25	19	2	-4	63*
CCn1c(=O)c(-c2ccc(C(=O)NCc3ccc(OC)cc3OC)cc2)nc2cccnc21	10	-2	-6	3	7	11
O=C(Cc1ccc(Br)cc1)Nc1ccc2c(c1)OCO2	26	3	44*	2	2	10
Cc1ccc2nc(CCc3ccc(NS(=O)(=O)c4cccc(Cl)c4C)cc3)[nH]c2c1	-8	5	10	10	-6	52*
Cc1sc2nc(C3CC3)n(C3CCN(C(=O)CC(C)C)CC3)c(=O)c2c1C	11	40*	20	8	2	8
CC(C)c1nc2c(c(=O)c3ccccc3n2C)c(=O)n1CCc1ccccc1	1	50*	4	7	-10	35*
COc1ccccc1CNC(=O)c1cncc(NS(=O)(=O)c2ccc3c(c2)OCCO3)c1	-6	-47	-4	-7	-1	-7
COc1ccc(-c2cn3cccnc3n2)cc1NC(=O)c1cccc(C)c1	4	0	13	-2	1	-5
CC(NC(=O)Cc1nnc(-c2cnccn2)o1)c1ccc(F)cc1 (centres undefined)	-6	-1	-2	3	1	0
Cc1cc(C)c2c(n1)SCC(=O)N2CC(=O)Nc1ccccc1F	-7	-14	.	0	0	-9
COc1cccc(CNC(=O)Cc2c(C)n[nH]c2C)c1	-7	-6	.	0	1	-7
O=C(COc1ccccc1Cl)Nc1ccc(F)cc1F	24	15	6	3	2	2
O=C(CN1C(=O)CC(c2ccc(F)cc2)=Nc2ccccc21)Nc1ccccc1	6	21	38*	15	4	27
CCOC(=O)c1ccc(-n2c(CN3CCN(c4cc(C)ccc4C)CC3)nc3ccc([N+](=O)[O-])cc3c2=O)cc1	20	30*	12	6	3	12
Cc1nc(C(N)=O)c2[nH]c(=O)n(C3CCCCC3)c2n1	-14	-97	-18	-4	-9	-25
O=C(Cc1cccnc1)Nc1ccc(N2CCN(C3CCCC3)C2=O)nc1	37*	-101	3	-3	-8	-19
Cc1cc(C)n2nc(NCc3cccc(Cl)c3)nc2n1	15	10	0	1	-1	32*
O=C(NCc1ccc(F)cc1)c1cc(-n2cnnn2)ccc1Cl	24	30*	67*	3	1	30*
O=C(c1nc(-c2ccccc2)nc2c1OCO2)N1CCOCC1	3	8	0	0	3	0
COc1ccc(-c2cn(-c3ccc(SC(F)F)cc3)c3[n+]2CCC3)cc1OC	1	30*	9	1	.	14
CC(C)N1CCCn2cc(S(=O)(=O)NC3CCCCCC3)cc2C1=O	5	-23	0	0	-1	1
O=C(Nc1ccc2c(c1)OCO2)C1CCN(C(=O)c2ccc3n[nH]nc3c2)CC1	36*	-13	26	0	5	45*
COc1c(C(O)CC(C)C)ccc(Oc2c(O)cc(C)cc2C=O)c1C(=O)O (centres undefined)	7	10	44*	23	17	24
Cc1ccccc1Nc1oc2c(c1-c1ccccc1Cl)c(=O)n(C)c(=O)n2C	-29	-18	-15	0	1	-4
SMILES	USP8 block	USP30 inh	USP17 inh	USP10 inh	USP7 inh	USP28 block
CC(C)c1noc(-c2ccn3c(CC(=O)Nc4ccccc4)nnc3c2)n1	40*	0	3	8	8	-5
Cc1ccc(NC(=O)COc2ccc3oc4c(c3c2)CCCC4)cc1	30	38*	14	9	10	17
COCCn1c(=O)[nH]c2cc(C(=O)Nc3ccc(OC)c(Cl)c3)ccc2c1=O	25	22	10	24	3	2
CCCn1c(NC(=O)Cc2coc3cc(OC)ccc23)nc2ccccc21	61*	-88	9	-2	-21	-21
O=C(COc1cccc(F)c1)Nc1sc2c(c1-c1nc3ccccc3[nH]1)CCCC2	-165	-64	-31	-3	-6	-17
Cc1ccc(S(=O)(=O)N(C)C2CCS(=O)(=O)C2)cc1C (centres undefined)	16	6	12	1	3	10
Cc1ccc(NC(=O)Cn2cc(C(=O)c3ccccc3)c(=O)c3cc(C)ccc32)cc1	83*	12	20	44*	32*	7
COc1cccc(O[C@@H]2C[C@@H](NC(=O)c3ncccc3C)[C@H](O)[C@H]2O)c1	1	2	0	2	6	-4
CC1Cc2ccccc2N1C(=O)CSc1nnc(-c2ccc3c(c2)OCCO3)n1C (centres undefined)	-9	13	-4	1	-3	0
COc1ccc(Cn2nnc(-c3cccc(F)c3)n2)cc1F	-33	2	5	7	0	49*
COc1ccc(NC(=O)COc2cccc(-c3noc(-c4ccco4)n3)c2)cc1	-8	-45	-13	-1	-8	-23
CCc1ccc(NC(=O)c2nnn(-c3ccc(C)cc3)c2C)cc1	25	7	11	8	4	10
CSc1cccc(NC(=O)Cn2cnc3c(-c4ccc(F)cc4)nsc3c2=O)c1	19	11	15	2	7	5
O=c1c2cc([N+](=O)[O-])ccc2nc(CN2CCN(c3ncccn3)CC2)n1-c1ccccc1F	-127	32*	-7	0	-48	2
O=C(Nc1ccccc1-c1nc(-c2ccccn2)no1)c1cc(Cl)ccc1Cl	83*	60*	56*	15	19	44*
O=C(NCCc1ccccc1F)c1cn2cc(Cl)ccc2n1	24	61*	28	3	-14	18
Cn1c(SCCOc2ccccc2Cl)nnc1-c1ccc2c(c1)OCCO2	5	39*	17	3	-3	38*
COc1ccc(Nc2ncnc3c2c(-c2ccccc2)cn3-c2ccc(F)cc2)cc1Cl	13	11	19	1	5	9
Cc1cccc(-n2nc(C)c3c2NC(=O)CC3C(=O)c2cc3ccccc3o2)c1 (centres undefined)	-4	3	70*	10	0	-15
Cc1cc(C)n(-c2ccc(C(=O)Nc3cccc(S(=O)(=O)N4CCCC4)c3)cc2)n1	-18	74*	29	12	1	69*

Compound activity (PubChem)
